Screening data (PubChem BioAssay)
Rows were chosen to be rich in hits. Some 2.3% of all compounds tested hit in one or more screens of this group.
ANO1 block: inhibitors of mouse TMEM16A calcium-activated chloride channel. Q8BHY3. HEK293 TMEM16A/YFP iodide influx fluorescence, ionomycin. normalized B-score (activity score, 25-100; higher = stronger inhibition) at 10 µM. 1.2% of 310,000 active;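 active means ratio plate-corrected score three or more library SD toward inhibition, starting fluorescence score within five deviations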;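 further: score derived from kinetic fluorescence span divided by baseline fluorescence per well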
Target sequence (Q8BHY3 whole entry, looked up): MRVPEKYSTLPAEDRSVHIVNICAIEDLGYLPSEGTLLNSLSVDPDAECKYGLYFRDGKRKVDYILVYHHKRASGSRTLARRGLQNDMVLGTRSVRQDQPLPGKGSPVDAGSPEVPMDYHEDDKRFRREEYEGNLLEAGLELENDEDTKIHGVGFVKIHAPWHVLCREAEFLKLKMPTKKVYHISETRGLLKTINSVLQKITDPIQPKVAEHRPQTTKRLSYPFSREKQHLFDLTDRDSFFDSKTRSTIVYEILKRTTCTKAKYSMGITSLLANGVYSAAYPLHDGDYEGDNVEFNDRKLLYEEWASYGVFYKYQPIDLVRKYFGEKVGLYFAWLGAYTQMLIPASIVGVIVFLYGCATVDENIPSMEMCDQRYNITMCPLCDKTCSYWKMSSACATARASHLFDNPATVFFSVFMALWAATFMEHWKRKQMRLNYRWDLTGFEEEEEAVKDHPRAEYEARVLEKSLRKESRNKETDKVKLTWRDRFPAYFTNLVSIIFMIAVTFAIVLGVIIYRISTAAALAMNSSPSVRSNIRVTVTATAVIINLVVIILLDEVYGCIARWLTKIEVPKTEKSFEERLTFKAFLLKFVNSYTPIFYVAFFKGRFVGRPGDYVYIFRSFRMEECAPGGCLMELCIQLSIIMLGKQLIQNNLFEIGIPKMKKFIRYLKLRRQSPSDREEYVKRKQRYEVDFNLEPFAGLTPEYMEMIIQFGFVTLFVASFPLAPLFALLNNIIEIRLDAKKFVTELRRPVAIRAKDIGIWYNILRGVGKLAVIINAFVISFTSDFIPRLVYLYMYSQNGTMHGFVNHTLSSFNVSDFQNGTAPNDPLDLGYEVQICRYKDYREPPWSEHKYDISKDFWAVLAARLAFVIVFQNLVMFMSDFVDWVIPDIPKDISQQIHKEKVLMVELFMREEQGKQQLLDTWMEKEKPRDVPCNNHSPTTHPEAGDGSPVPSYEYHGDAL
CHT PAM: allosteric activators of human choline transporter CHT | Q9GZV3 | CHT-expressing cells, membrane potential dye, choline EC20; hits give high values; LV-AA mutant CHT in HEK293 cells | B-score at 10 µM | 0.49% of 310,000 active;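 active means initial fluorescence not abnormally high and integrated response B-score, plate-corrected, over 3 SD above library mean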
TMEM16A act: mouse TMEM16A channel activation, primary screen. Q8BHY3. B-score at 10 µM. HEK293 TMEM16A/YFP-H148Q/I152L, iodide quench fluorescence; hits give low values. 0.3% of 340,000 active;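 active means fluorescence-ratio B-score plate-corrected deviation score at least 3 library SD below zero, with starting fluorescence score within 5 deviations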;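 further: channel opened by trigger with iodide after compound preincubation; score built on the fluorescence ratio of max minus min over baseline; more negative score means more quench and so TMEM16A activation or potentiation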
CHT inh: inhibits the human high affinity choline transporter; B-score at 10 µM; CHT-expressing cells, membrane potential dye, choline response; hits give low values; 0.86% of 310,000 active; Q9GZV3;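 active means B-score over 3 SD under the library average, and starting fluorescence ratio not unusually high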;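 further: choline stimulus applied at its EC90 after an EC20 pre-addition; B-score computed on integrated fluorescence ratio after choline addition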
TMEM16A reconf: reconfirmed blocker of mouse TMEM16A calcium-activated chloride channel; shares compounds with ANO1 block; HEK293 TMEM16A/YFP-H148Q, iodide quench fluorescence; ionomycin added to raise cell calcium; inhibition, % at 10 µM; 39% of 2,300 active; AID 652189;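 active means mean duplicate percent inhibition, scaled so buffer wells are 0 and the reference blocker 100, over three buffer SD above buffer mean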
TMEM16A Ca cntr: calcium mobilization counter-screen hit for TMEM16A inhibitor series; shares compounds with ANO1 block; TMEM16A/YFP HEK293, Fluo4 calcium mobilization; calcium response (% of ionomycin), % at 10 µM; 2% of 2,300 active; AID 652231;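 active means duplicate-averaged calcium signal over 20% of the ionomycin maximum, relative to buffer baseline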;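 further: each well's signal is peak minus trough fluorescence divided by its pre-addition baseline; 0% = buffer wells and 100% = ionomycin wells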
Parental YFP cnt: counter-screen for TMEM16A inhibitors: effect in parental YFP-HEK293 cells; 2,300 tested, under 10 active; shares compounds with ANO1 block; YFP ratio F(max-min)/F0 at 10 µM; iodide YFP quench, ionomycin;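 active means yellow fluorescent protein signal ratio exceeding the buffer control mean by over 5 SD of those controls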;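 further: ratio is mean of duplicate wells from kinetic YFP trace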
ClC-1 inh: blocks the rat ClC-1 voltage-dependent chloride channel; CHO ClC-1-YFP, iodide influx fluorescence quench; iodide control reads 0, buffer control 100; 2,300 tested, under 10 active; ratio percent, % at 10 µM; shares compounds with ANO1 block;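 active means duplicate-mean ratio percent above the mean of iodide-only control wells, which defines zero, plus 5 of their SD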;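 further: higher percent means stronger block of ClC-1 iodide influx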
Numbers without * were called inactive.

O=P(CCc1ccccc1)(c1ccccc1)c1ccccc1 was read as TMEM16A act inactive.
`Cc1ccc(S(=O)(=O)N2CCC(=O)N(C(COCc3ccc(Cl)c(Cl)c3)Cc3ccccc3)CC2)cc1` (stereo not given) gave ANO1 block inactive, CHT PAM inactive and CHT inh inactive.
`CCCCCCCCNc1ncnc2[nH]ncc12` gave TMEM16A act inactive.
COc1cccc(Oc2ccc(C(F)(F)F)cc2NC(=O)CN2C(=O)NC3(CCCC3)C2=O)c1 was read as TMEM16A act inactive.
`CCOCc1c(C(=O)Nc2ccccc2N2CCN(C)CC2)oc2ccccc12` gave TMEM16A act inactive.
CCOC(=O)C1(Cc2ccccc2Cl)CCN(Cc2csc(C(C)=O)c2)CC1 was read as ANO1 block 25*, CHT PAM inactive, TMEM16A act inactive, CHT inh inactive, TMEM16A reconf inactive, TMEM16A Ca cntr inactive, Parental YFP cnt -1.1 and ClC-1 inh -9.
For COc1ccccc1CNC(=O)CN(C)S(=O)(=O)c1ccc(Br)s1 the results were ANO1 block inactive, CHT PAM inactive, TMEM16A act inactive and CHT inh inactive.
O=C(CSc1ncccn1)NC(=O)Cc1ccccc1 was read as TMEM16A act inactive.
For COc1ccc(CN(C)C(=O)c2ccc(NS(=O)(=O)c3ccccc3)cc2)c(OC)c1 the results were ANO1 block inactive, CHT PAM inactive, TMEM16A act inactive and CHT inh inactive.
`CCOC(=O)c1c(NC(=O)CSc2nc3cccnc3n2C)sc(C(C)=O)c1C` gave ANO1 block inactive, CHT PAM inactive, TMEM16A act inactive and CHT inh inactive.
Screening CSc1nc(SCC(=O)NC(c2ccccc2)c2ccccc2)c2c3c(sc2n1)CN(C)CC3 returned ANO1 block inactive, CHT PAM inactive, TMEM16A act inactive and CHT inh inactive.
`CC(C)(C)OC(=O)NCCCCCc1nnc(SCc2ccccc2F)o1` gave ANO1 block inactive, CHT PAM inactive, TMEM16A act inactive and CHT inh inactive.
COc1cc2cc(C#N)c(SCC(=O)Nc3cc(C)on3)nc2cc1OC was read as ANO1 block inactive, CHT PAM inactive, TMEM16A act inactive and CHT inh inactive.
Screening COc1ccc(Cl)cc1C(=O)CSc1nnnn1C1CCCCC1 returned ANO1 block 100*, CHT PAM inactive, TMEM16A act inactive, CHT inh inactive, TMEM16A reconf inactive, TMEM16A Ca cntr inactive, Parental YFP cnt -1.1 and ClC-1 inh -9.
`CC(C)(C)c1cccc(Cn2nnc3ccccc32)c1O` gave ANO1 block 100*, CHT PAM inactive, TMEM16A act inactive, CHT inh inactive, TMEM16A reconf 24%*, TMEM16A Ca cntr inactive, Parental YFP cnt -1 and ClC-1 inh -25.
Screening Cc1c(/C(O)=C2\C(=O)C(=O)N(CCCN(C)C)C2c2ccco2)cnn1-c1ccccc1 (stereo not given) returned TMEM16A act inactive.
For COc1cc(OC)cc(-c2ncc3ccccn23)c1 the results were ANO1 block 100*, CHT PAM inactive, TMEM16A act inactive, CHT inh inactive, TMEM16A reconf inactive, TMEM16A Ca cntr inactive, Parental YFP cnt -1 and ClC-1 inh -8.
`CCCOC(=O)/C(C(N)=NCc1ccccc1)=C(\O)OCCC` gave ANO1 block 100*, CHT PAM inactive, TMEM16A act inactive, CHT inh inactive, TMEM16A reconf inactive, TMEM16A Ca cntr inactive, Parental YFP cnt -0.87 and ClC-1 inh -10.
CC1Cc2ccccc2N1C(=S)Nc1ccc(S(N)(=O)=O)cc1 (stereo not given) was read as ANO1 block 100*, CHT PAM inactive, TMEM16A act inactive, CHT inh inactive, TMEM16A reconf inactive, TMEM16A Ca cntr inactive, Parental YFP cnt -0.86 and ClC-1 inh -21.
Screening CCOC(=O)C1=C(CN2CCN(C(=O)c3ccco3)CC2)NC(=O)NC1c1ccc(F)cc1 (stereo not given) returned ANO1 block inactive, CHT PAM inactive, TMEM16A act inactive and CHT inh inactive.
O=C(CS(=O)CC(=O)N(CC(=O)NC1CCCC1)C1CCCC1)Nc1ccc(F)cc1 (stereo not given) was read as ANO1 block 25*, CHT PAM inactive, CHT inh inactive, TMEM16A reconf inactive, TMEM16A Ca cntr inactive, Parental YFP cnt -1.1 and ClC-1 inh -8.
CCOC(=O)/C(C(=Nc1ccccc1)Nc1ccccc1)=C(\C)O was read as ANO1 block inactive, CHT PAM inactive, TMEM16A act inactive and CHT inh inactive.
O=C(NCc1ccc(N2CCCC2=O)cc1)Nc1cccc(Cl)c1 was read as ANO1 block 25*, CHT PAM inactive, TMEM16A act inactive, CHT inh inactive, TMEM16A reconf inactive, TMEM16A Ca cntr inactive, Parental YFP cnt -1.1 and ClC-1 inh -6.
`COc1cc(/C=N/NC(=O)C(=O)/C=C2\NC3(CCCC3)Cc3ccccc32)ccc1O` gave ANO1 block inactive, CHT PAM inactive, TMEM16A act inactive and CHT inh inactive.
`COc1ccc(-n2c(=O)cc(N3CCN(c4ccccc4F)CC3)[nH]c2=O)cc1` gave ANO1 block 25*, CHT PAM inactive, TMEM16A act inactive, CHT inh inactive, TMEM16A reconf inactive, TMEM16A Ca cntr inactive, Parental YFP cnt -1 and ClC-1 inh -6.
Screening Cc1cc(/C=N/NC(=O)c2cccc(F)c2)c(C)n1-c1ccccc1 returned ANO1 block inactive, CHT PAM inactive, TMEM16A act inactive and CHT inh inactive.
`CO/N=C/C(C#N)c1ncc(C(F)(F)F)cc1Cl` (stereo not given) gave ANO1 block 25*, CHT PAM inactive, TMEM16A act inactive, CHT inh inactive, TMEM16A reconf 16%*, TMEM16A Ca cntr inactive, Parental YFP cnt -0.84 and ClC-1 inh -8.
